Shown are actives, neighbours in structure and some others; about 3.3% of the full set was active somewhere.
ALOX15 inhib – qHTS Assay for Inhibitors of 15-hLO (15-human lipoxygenase); Polyunsaturated fatty acid lipoxygenase ALOX15 (Homo sapiens), P16050; purified 15hLO-1, xylenol orange hydroperoxide absorbance; Potency, µM (series often up to 57.1 µM), for inactives: at the highest dose activity change, negative = inhibition, actives largely listed as inhibitors; 1.4% of 74,000 active; AID 887, 2007; further: potency means the concentration at half of the fitted maximal effect; on the % scale 0 is the no-effect control and ±100 the full control effect; nearly all actives have a fitted effect of over 55% in size
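Inhibition is scored from a chromogenic endpoint. After 15 min enzyme-compound contact, arachidonic acid (50 uM final) reacts 6 min with 40 nM 15hLO-1 at room temperature, then Fe-XO reagent is added for 30 min and absorbance ratio recorded.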
Tau fil binding – qHTS Assay for Tau Filament Binding; 2% of 71,000 active; Microtubule-associated protein tau (Homo sapiens), P10636; recombinant tau filaments, thioflavin S fluorescence, 15 h; filaments grown with octadecylsulfate alongside compound; Potency, µM (doses to about 57.1 µM), inactives show top-dose activity change, negative = inhibition; AID 596, 2007;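 further: potency means the concentration at half of the fitted maximal effect; on the % scale 0 is the no-effect control and ±100 the full control effect; actives lower thioflavin S fluorescence by blocking filaments or displacing dye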
Target sequence (P10636 whole entry, looked up): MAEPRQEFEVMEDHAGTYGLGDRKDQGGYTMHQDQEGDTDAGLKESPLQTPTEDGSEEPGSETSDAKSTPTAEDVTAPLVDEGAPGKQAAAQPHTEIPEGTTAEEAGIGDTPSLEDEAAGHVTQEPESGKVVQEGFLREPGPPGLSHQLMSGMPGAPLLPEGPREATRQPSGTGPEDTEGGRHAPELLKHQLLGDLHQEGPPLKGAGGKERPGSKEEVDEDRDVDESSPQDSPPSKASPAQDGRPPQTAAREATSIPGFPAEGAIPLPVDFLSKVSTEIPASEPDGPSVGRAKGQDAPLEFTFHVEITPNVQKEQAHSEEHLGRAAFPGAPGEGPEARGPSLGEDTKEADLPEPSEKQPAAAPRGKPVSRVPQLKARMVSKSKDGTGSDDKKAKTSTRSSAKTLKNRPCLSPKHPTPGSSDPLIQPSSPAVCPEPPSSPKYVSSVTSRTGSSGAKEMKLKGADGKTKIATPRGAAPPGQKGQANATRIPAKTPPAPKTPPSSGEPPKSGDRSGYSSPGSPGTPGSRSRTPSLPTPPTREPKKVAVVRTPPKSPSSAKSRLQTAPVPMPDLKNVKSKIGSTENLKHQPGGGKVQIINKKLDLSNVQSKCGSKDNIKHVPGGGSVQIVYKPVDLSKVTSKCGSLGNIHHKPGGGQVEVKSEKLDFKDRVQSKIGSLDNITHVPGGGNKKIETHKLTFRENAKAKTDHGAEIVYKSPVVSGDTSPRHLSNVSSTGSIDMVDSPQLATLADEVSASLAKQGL
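Recombinant tau protein (human, 1 uM final) plus 30 uM ODS in HEPES pH 7.4 with NaCl, DTT and thioflavine S. Compound present from the start; fluorescence at 510 nm after 15 h, 37 C.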
Pol III holo inh – qHTS Assay for Inhibitors of DNA Polymerase III Holoenzyme System | Potency, µM (doses to about 57.1 µM), for the others: at the top dose activity change, negative = inhibition | reconstituted DNA polymerase III holoenzyme replication, biochemical | 0.25% of 71,000 active; further: potency means the concentration at half of the fitted maximal effect; on the % scale 0 is the no-effect control and ±100 the full control effect
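Reconstituted *E. coli* holoenzyme (0.35 nM Pol III, 1 nM beta, 154 nM SSB, 2 nM primase) was preincubated with compound for 15 min at RT. Synthesis on 1.4 nM ssM13Gori ran 35 min, then was stopped with PicoGreen/EDTA and read as dsDNA fluorescence.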
BRCT inh red – qHTS Assay for Inhibitors of BRCT-Phosphoprotein Interaction (Red Fluorophore) | Breast cancer type 1 susceptibility protein (Homo sapiens), P38398 | BRCT-phosphopeptide binding, red fluorescence polarization | Potency, µM (series often up to 76.9 µM), for the others: top-dose activity change, negative = inhibition, most hits filed as inhibitors | 0.03% of 75,000 active; further: on the % scale 0 is the no-effect control and ±100 the full control effect
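Rhodamine-labelled pBACH1 10-mer (100 nM) bound to BRCT domain (100 nM) at pH 7.3; compounds incubated 12 min room temperature, polarization read. Free peptide defines full inhibition; unlabelled decapeptide titrated as control.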
BRCT inh green – qHTS Assay for Inhibitors of BRCT-Phosphoprotein Interaction (Green Fluorophore) | BRCA1 BRCT-phosphopeptide binding, green fluorescence polarization | Potency, µM (doses to about 76.9 µM), for the others: at the highest dose activity change, negative = inhibition, usual class: inhibitors | 0.05% of 75,000 active | AID 875, 2007;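 further: potency means the concentration at half of the fitted maximal effect; plate controls were peptide without protein for full effect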
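Fluorescence polarization: His-tagged BRCT (~35 kDa BRCA1 C-terminus, 250 nM) bound to 100 nM fluorescein-labeled phosphorylated 10-aa BACH1 peptide, pH 7.3 phosphate buffer with DTT and Tween 20. Compounds incubated 12 min at room temperature; inhibition read as lowered polarization.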
YjeE inh – qHTS Assay for Inhibitors of YjeE; purified YjeE enzyme, qHTS inhibition assay; tRNA threonylcarbamoyladenosine biosynthesis protein TsaE (Escherichia coli (strain …; Potency, µM; 0.05% of 71,000 active
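Purified YjeE (10 uM) with BODIPY Texas Red-labeled ADP probe (2 uM); compounds pin-transferred, 15 min at room temperature. Binding inhibition read as decreased fluorescence polarization; ADP titration as control.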
* marks the source's active call; other numbers are inactive results; i = inactive; ? = inconclusive; . = no result shown; ! = a repeat was not active; [ ] = remark or other dose. The call rests on the fitted dose curve; in most records, active means well fitted curve in the direction sought with a large enough effect; inconclusive means small, poorly fitted or top-dose-only effect, or another doubt; inactive means no such curve, though single readings can be large; an effect the other way counts as inactive or inconclusive.

SMILES	ALOX15 inhib	Tau fil binding	Pol III holo inh	BRCT inh red	BRCT inh green	YjeE inh
O=C(Nc1ccc2c(c1)OCCO2)C1CCN(S(=O)(=O)c2cccs2)CC1	1%	-2%	6%	0%	2%	i
COc1ccc2nc(NC(=O)C3CCN(S(=O)(=O)c4cccc5nsnc45)CC3)sc2c1	-15%	13µM*	12%	-1%	1%	i
O=C(Nc1ccc2c(c1)OCO2)C1CCCCN1S(=O)(=O)c1ccc(F)cc1 (stereo unspecified)	-27%	13µM*	2%	1%	-1%	i
Oc1cccc(Nc2ccccc2)c1	-6%	-14%	4%	-1%	-2%	i
O=c1c(O)c(-c2ccc(O)cc2)oc2cc(O)ccc12	-11%[25.6 µM]	-27%	-7%	0%	-4%	i
O=C(CSc1nnc(CNC(=O)c2ccccc2F)o1)c1ccc(Cl)cc1	-7%	32µM*	2%	-1%	1%	i
O=c1cc(-c2ccc(O)cc2)oc2cc(O)cc(O)c12	5µM*!	60%	-9%	2%	1%	i
Cc1ccc2[nH]c(-c3cccc(N)c3)cc2c1	-21%	10µM*	2%	1%	-6%	i
CCOC(=O)N/N=C1/C[C@@H](O)[C@@H](O)[C@@H]2[C@@H]3C(=O)N([C@@H](C)c4ccccc4)C(=O)[C@H]3CC[C@H]12	2%[11.4 µM]	.	.	3%[15.4 µM]	-2%[15.4 µM]	.
CCC(C)n1cnc2c(c1=O)c1nc3ccccc3nc1n2-c1ccc2c(c1)OCCO2 (stereo unspecified)	-5%	-10%	-4%	-4%	-2%	i
O=C1OCc2cccc3cccc1c23	7%	6%	-5%	-1%	0%	i
CCOC(=O)N1CCN(C(=O)C(C)(C)Oc2ccc(Cl)cc2)CC1	8%	0%	-2%	0%	-1%	i
O=S(=O)(O)c1cc(O)c2c(O)c(N=Nc3cccc4ccccc34)c(S(=O)(=O)O)cc2c1	18%[11.4 µM]	?	-6%[11.4 µM]	-2%[15.4 µM]	-1%[15.4 µM]	i
O=C(c1cc(-c2ccccc2O)on1)N1CCc2ccccc2C1	-26%	171%	-4%	-1%	0%	i
CC(=O)N1CCN(c2ccc(NCc3ccc(F)cc3)cc2)CC1	10µM*	?	2%	1%	-3%	i
COCCNC(=O)CSc1nc2ccc(N3CCOCC3)cc2c(=O)n1CCc1ccccc1	-26%	-30%	0%	0%	-2%	i
CC(C)CO/N=C1/C[C@@H](O)[C@@H](O)[C@@H]2[C@@H]3C(=O)N([C@@H](C)c4ccccc4)C(=O)[C@H]3CC[C@@H]12	4%[11.4 µM]	.	.	1%[15.4 µM]	0%[15.4 µM]	.
O=Cc1ccc(CO)o1	-3%	-2%	2%	0%	0%	i
O=c1cc(O)cc(/C=C\c2ccc(O)c(O)c2)o1	0.79µM*	1%	6.3µM*	-8%	5%	i
CCOC(=O)c1cc2c(=O)n3ccccc3nc2n(Cc2ccc(Cl)cc2)c1=N	-3%	0.5µM*	0%	0%	-1%	i
O=C1[C@H]2[C@H]3[C@H](O)[C@H](O)C/C(=N/OC[C@@H](O)COCc4ccco4)[C@@H]3CC[C@@H]2C(=O)N1c1cccc(Oc2ccccc2)c1	6%[11.4 µM]	.	.	2%[15.4 µM]	0%[15.4 µM]	.
Cc1ccc2[nH]c3c(c2c1)CCc1cn[nH]c1-3	-15%	7.9µM*	-3%	-1%	-1%	i
COc1ccc2[nH]c(=O)c(CN(Cc3nnnn3Cc3ccco3)C3CCCCC3)cc2c1	6.3µM*	62%	-17%	-10%	-14%	i
COc1ccc2ccccc2c1C(O)c1nccn1C (stereo unspecified)	?	i	48%	?	13µM*	i

Screening data (PubChem)
